Results filed as inconclusive are left out. Entries that show only a call come without a potency. A number with no mark means an inactive call. Calls of active or inactive are those of the source. Unless noted, the call rests on the fitted dose curve; in most records, active means well fitted curve in the direction sought with a large enough effect; inconclusive means small, poorly fitted or top-dose-only effect, or another doubt; inactive means no such curve, though single readings can be large; an effect the other way counts as inactive or inconclusive.
Key:
[1] = Primary qHTS for inhibitors of La Crosse Virus (LACV) - induced cell death in SH-SY5Y cells (AID 1508616);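 further: top concentration of the series differs between compounds; higher means more rescue of cells from virus-induced death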
In short: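 Cytopathicity rescue screen: compounds pinned onto SH-SY5Y cells, which are then infected with LACV (MOI 0.01) and held 6 days at 37C. Percent activity is scaled between infected DMSO control and uninfected DMSO control.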

[2] = target: Calcium and integrin-binding protein 1 (Homo sapiens) (UniProt Q99828); test: Primary qHTS for Identification of Calcium Integrin Binding Protein 1 (CIB1) Competitor (AID 1508620);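 further: GST tagged CIB1 binding a fluorescein labelled alphaIIb integrin peptide tracer; top concentration of the series differs between compounds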
Calcium and integrin-binding protein 1 (Homo sapiens), sequence (Q99828 whole entry, looked up): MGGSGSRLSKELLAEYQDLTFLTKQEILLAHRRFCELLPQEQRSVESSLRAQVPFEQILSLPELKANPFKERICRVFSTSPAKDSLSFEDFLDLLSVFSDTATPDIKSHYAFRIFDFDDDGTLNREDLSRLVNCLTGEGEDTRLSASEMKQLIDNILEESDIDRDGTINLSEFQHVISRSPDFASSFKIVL
In short: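 Fluorescence polarization competition: GST-tagged CIB1 (1 uM final) preincubated with compound 15 min at room temperature, then FITC-labelled alphaIIb peptide (100 nM final) added. After 15 min at room temperature, polarization read at Ex 480/Em 540.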

[3] = A High-Content qHTS Against Drug Library for the Identification of Small Molecules that Inhibit DYT1 Early Onset Primary Dystonia-Associated Cell Pathology (AID 1645839; calls by dose curve; further: series mostly up to about 46 µM)
In short: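 Cells were seeded and left for 24 h, then dosed with compound alongside tetracycline induction of mutant EGFP-TorsinA. They were incubated for 48 h, fixed in 4% paraformaldehyde, permeabilized and imaged for mislocalization (%pathology) and cell count.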

[4] = target: Cytochrome P450 2C9 (Homo sapiens) (UniProt P11712); test: Cytochrome P450 family 2 subfamily C member 9 (CYP2C9) small molecule antagonists: luciferase biochemical (cell-free) qHTS assay (AID 1645842; active means well fitted curve in the direction sought with a large enough effect in the repeat runs; an effect the other way counts as inactive or inconclusive; further: nearly all actives have a fitted effect of over 55% in size; further: potency means the concentration at half of the fitted maximal effect)
Cytochrome P450 2C9 (Homo sapiens), sequence (P11712 whole entry, looked up): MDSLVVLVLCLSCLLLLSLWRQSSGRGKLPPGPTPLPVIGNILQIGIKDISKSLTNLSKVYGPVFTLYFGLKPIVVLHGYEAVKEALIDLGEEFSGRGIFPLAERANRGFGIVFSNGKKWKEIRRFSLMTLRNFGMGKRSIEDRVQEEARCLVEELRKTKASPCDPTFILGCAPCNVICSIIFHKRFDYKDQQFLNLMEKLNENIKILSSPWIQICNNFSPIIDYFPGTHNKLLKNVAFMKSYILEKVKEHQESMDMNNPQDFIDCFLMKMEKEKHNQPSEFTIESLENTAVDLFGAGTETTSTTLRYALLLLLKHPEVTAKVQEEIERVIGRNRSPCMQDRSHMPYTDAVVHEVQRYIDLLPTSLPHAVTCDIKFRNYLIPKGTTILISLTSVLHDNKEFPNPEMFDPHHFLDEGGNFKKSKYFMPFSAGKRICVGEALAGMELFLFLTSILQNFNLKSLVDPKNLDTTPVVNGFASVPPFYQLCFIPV
In short: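 P450-Glo CYP2C9 system: proluciferin substrate with enzyme in mix containing 0.4% BSA, 10 min at room temperature, then NADPH regeneration solution added and incubated 1 h at 37C. Detection reagent stopped reaction; luminescence read after 20 min as RLU.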

[5] = Primary qHTS for inhibitors of nuclear receptor binding SET domain protein 2 (NSD2) in an isogenic RCH-ACV NSD2 p.E1099K mutant (9B) (AID 1645876); further: nearly all actives have a fitted effect of over 70% in size
[6] = Primary qHTS for inhibitors of nuclear receptor binding SET domain protein 2 (NSD2) in an RCH-ACV wild type WT cells (2C) (AID 1645877); further: nearly all actives have a fitted effect of over 70% in size
[7] = target: Cytochrome P450 2D6 (Homo sapiens) (UniProt P10635); test: Cytochrome P450 family 2 subfamily D member 6 (CYP2D6) small molecule antagonists: luciferase biochemical (cell-free) qHTS assay (AID 1645840; active means well fitted curve in the direction sought with a large enough effect in the repeat runs; an effect the other way counts as inactive or inconclusive; further: potency means the concentration at half of the fitted maximal effect; nearly all actives have a fitted effect of over 55% in size)
Cytochrome P450 2D6 (Homo sapiens), sequence (P10635 whole entry, looked up): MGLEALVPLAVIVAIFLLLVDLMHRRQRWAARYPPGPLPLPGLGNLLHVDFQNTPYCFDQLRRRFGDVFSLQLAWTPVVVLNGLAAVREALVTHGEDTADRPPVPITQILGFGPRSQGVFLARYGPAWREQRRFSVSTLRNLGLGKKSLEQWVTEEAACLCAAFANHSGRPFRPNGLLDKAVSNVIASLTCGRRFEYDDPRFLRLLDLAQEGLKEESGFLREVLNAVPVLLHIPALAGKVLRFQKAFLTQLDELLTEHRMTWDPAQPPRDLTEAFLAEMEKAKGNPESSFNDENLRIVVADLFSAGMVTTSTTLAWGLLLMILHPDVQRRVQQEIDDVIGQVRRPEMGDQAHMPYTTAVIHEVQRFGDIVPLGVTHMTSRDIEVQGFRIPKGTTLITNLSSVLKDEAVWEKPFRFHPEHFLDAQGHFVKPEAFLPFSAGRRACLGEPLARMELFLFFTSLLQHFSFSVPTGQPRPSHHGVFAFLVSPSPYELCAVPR
In short: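 P450-Glo CYP2D6 system: proluciferin substrate converted by enzyme to luciferin, read by luminescence proportional to activity. Enzyme-substrate mix with compound 10 min at room temperature, then NADPH regeneration 1 h before detection reagent.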

[8] = target: Cytochrome P450 3A4 (Homo sapiens) (UniProt P08684); test: Cytochrome P450 family 3 subfamily A member 4 (CYP3A4) small molecule antagonists: luciferase qHTS assay (AID 1645841; active means well fitted curve in the direction sought with a large enough effect in the repeat runs; an effect the other way counts as inactive or inconclusive; further: nearly all actives have a fitted effect of over 45% in size)
Cytochrome P450 3A4 (Homo sapiens), sequence (P08684 whole entry, looked up): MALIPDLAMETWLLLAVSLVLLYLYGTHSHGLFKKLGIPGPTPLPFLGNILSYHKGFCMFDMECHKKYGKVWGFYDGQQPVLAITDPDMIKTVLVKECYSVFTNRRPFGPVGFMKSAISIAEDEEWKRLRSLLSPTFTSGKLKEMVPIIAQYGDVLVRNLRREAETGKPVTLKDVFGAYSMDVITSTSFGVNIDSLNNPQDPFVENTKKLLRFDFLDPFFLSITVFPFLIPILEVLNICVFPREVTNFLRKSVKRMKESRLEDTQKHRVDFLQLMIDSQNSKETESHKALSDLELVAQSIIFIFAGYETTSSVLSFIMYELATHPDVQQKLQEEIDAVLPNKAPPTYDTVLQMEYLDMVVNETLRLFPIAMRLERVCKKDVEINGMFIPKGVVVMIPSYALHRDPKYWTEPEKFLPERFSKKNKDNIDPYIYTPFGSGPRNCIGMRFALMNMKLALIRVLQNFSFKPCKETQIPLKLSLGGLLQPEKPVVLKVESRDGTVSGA
In short: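 P450-Glo CYP3A4 enzyme with proluciferin substrate preincubated 10 min with compound at room temperature, then NADPH regeneration 1 h. Luciferin detection reagent added for 20 min; luminescence recorded. Ketoconazole positive control.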

Row | SMILES | outcome [1] | Potency [2] | Potency [3] | Potency [4] | Potency [5] | Potency [6] | Potency [7] | Potency [8]
1 | Cc1ccc(C(=O)C(=O)O)cc1C | inactive | inactive | inactive | inactive | inactive | inactive | – | –
2 | CCOC(=O)N1CCC(n2c(=O)[nH]c3cc(Cl)ccc32)CC1 | inactive | inactive | inactive | 11 µM (active) | – | – | – | –
3 | O=C1CCCc2c(O)cccc21 | inactive | inactive | inactive | inactive | inactive | inactive | – | –
4 | CC1CC(=O)NN=C1c1ccc(NCC(C)(C)NCC(O)COc2cc(Cl)ccc2C#N)cc1 (centres undefined) | inactive | inactive | inactive | – | inactive | inactive | 0.871 µM (active) | –
5 | CC(=O)N(CC(O)CO)c1c(I)c(C(=O)NCCO)c(I)c(C(=O)NCC(O)CO)c1I (centres undefined) | inactive | inactive | inactive | – | inactive | inactive | – | inactive
6 | CC(=O)N1CCN(c2ccc(O)cc2)CC1 | inactive | inactive | inactive | inactive | – | – | – | –
7 | Brc1ccccc1-c1ccccc1 | inactive | inactive | inactive | inactive | inactive | inactive | – | –
8 | CSCC[C@H](NC(=O)[C@H](Cc1c[nH]c2ccccc12)NC(=O)CCNC(=O)OC(C)(C)C)C(=O)N[C@@H](CC(=O)O)C(=O)N[C@@H](Cc1ccccc1)C(N)=O | inactive | inactive | inactive | inactive | inactive | inactive | – | –
9 | COc1ccc2cc(C=O)ccc2c1 | inactive | inactive | inactive | – | inactive | inactive | – | –
10 | Cc1ccc2ccc(Cl)cc2n1 | inactive | inactive | inactive | inactive | inactive | inactive | – | –
11 | Nc1nnnn1-c1ccccc1 | inactive | inactive | inactive | – | inactive | inactive | – | –
12 | CCOC(=O)c1cc(=O)c2c(OCC(COc3cccc4oc(C(=O)OCC)cc(=O)c34)OC(=O)[C@@H](N)CCCCN)cccc2o1 | inactive | inactive | inactive | – | inactive | inactive | – | –
13 | O=C(CCC1CCN(Cc2ccccc2)CC1)c1ccc2c(c1)NCCCC2 | inactive | inactive | – | – | – | – | 9.77 µM (active) | –
14 | Nc1c(NC/C=C\COc2cc(CN3CCCCC3)ccn2)c(=O)c1=O | inactive | inactive | inactive | inactive | inactive | inactive | – | –
15 | CCCCC(CC)CNC(=O)CC(C)OC(=O)CCC(=O)O (centres undefined) | inactive | inactive | inactive | – | inactive | inactive | – | –

Reference: PubChem BioAssay (NCATS)
